Source: PubChem BioAssay
Sampled rows, rich in hits. Any-hit rate of the full collection: about 11%.
FLuc inh-1: inhibitors of firefly (Photinus pyralis) luciferase; purified P. pyralis luciferase, luminescence, biochemical; Potency, µM (top dose mostly 115 µM), usual class: inhibitors; 76,000 compounds, 2.5% hits; AID 1347043; further: nearly all actives have a fitted effect of over 65% in size
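Biochemical qHTS: compound (6-point titration) added to 10uM D-luciferin plus 10uM ATP in Tris acetate pH 7.5 buffer with Mg, Tween-20 and BSA, then purified enzyme at 10nM; light output imaged.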
HEK cytotox: kills HEK 293 cells; HEK 293 viability, ATP luminescence (CellTiter-Glo), 48-72 h; 94,000 compounds, 6.6% hits; Potency, µM (series often up to 115 µM), usual class: inhibitors; AID 1345083; further: nearly all actives have a fitted effect of over 60% in size
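HEK 293 cells seeded at 250 cells/well were exposed to compound for 48 or 72 hr at 37 degree Celsius. Viability taken as ATP content by CellTiter-Glo luminescence.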
NPR1 antag: blocks ANP-stimulated signaling of human Npr1 receptor; HEK293 hNpr1 GloSensor cGMP, ANP-stimulated luminescence; 76,000 compounds, 1.6% hits; Potency, µM (top dose mostly 46.3 µM), most hits filed as inhibitors; P16066; calls by dose curve; further: nearly all actives have a fitted effect of over 60% in size
Target sequence (P16066 whole entry, looked up): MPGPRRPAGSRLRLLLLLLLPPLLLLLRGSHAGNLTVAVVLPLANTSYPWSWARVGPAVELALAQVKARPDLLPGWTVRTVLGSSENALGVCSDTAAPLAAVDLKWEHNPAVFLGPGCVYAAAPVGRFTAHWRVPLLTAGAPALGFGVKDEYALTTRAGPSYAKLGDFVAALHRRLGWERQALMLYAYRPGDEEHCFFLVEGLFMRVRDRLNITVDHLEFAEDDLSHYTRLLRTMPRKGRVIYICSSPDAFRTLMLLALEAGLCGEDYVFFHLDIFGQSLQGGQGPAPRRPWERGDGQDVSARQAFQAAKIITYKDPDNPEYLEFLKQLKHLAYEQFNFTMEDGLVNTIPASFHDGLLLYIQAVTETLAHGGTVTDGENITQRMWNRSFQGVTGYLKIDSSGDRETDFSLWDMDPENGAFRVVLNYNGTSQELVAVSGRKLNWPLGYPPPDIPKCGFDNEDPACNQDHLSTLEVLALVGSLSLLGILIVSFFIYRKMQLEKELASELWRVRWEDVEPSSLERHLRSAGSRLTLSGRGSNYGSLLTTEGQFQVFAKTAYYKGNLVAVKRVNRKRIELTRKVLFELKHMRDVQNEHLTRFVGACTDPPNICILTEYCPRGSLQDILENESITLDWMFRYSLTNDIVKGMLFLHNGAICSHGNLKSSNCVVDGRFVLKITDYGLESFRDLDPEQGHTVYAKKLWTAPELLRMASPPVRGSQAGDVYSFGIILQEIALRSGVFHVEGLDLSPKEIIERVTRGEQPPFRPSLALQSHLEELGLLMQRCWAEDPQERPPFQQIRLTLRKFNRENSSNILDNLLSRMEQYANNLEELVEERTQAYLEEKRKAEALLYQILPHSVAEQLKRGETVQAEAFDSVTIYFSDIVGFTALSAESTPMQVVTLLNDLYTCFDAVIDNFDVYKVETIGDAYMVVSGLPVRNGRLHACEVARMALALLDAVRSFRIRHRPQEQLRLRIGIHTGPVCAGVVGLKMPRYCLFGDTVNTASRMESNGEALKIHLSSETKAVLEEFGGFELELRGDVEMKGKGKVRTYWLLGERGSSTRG
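Compound pre-incubated 30 min at room temperature on GloSensor-loaded HEK293 cells stably carrying hNpr1 and the pGS-40F cGMP biosensor. Stimulation uses hNppA at 0.1 nM final; luminescence is taken at baseline and 20 min post-agonist.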
NIH3T3 tox: NIH 3T3 cell cytotoxicity. NIH 3T3 viability, CellTiter-Glo ATP luminescence, 48-72 h. Potency, µM (highest dose often 96.7 µM), hits mostly inhibitors. 94,000 compounds, 4.3% hits; further: nearly all actives have a fitted effect of over 55% in size
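NIH 3T3 cells at 400 cells/well received 23 nL of compound by pintool and were incubated 48 or 72 h at 37 °C. Viability was read as ATP-coupled CellTiter-Glo luminescence.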
FLuc SDR no ATP: binders stabilizing firefly luciferase, without ATP; Purified FLuc-C-HiBiT, Nano-Glo HiBiT luminescence, no ATP; AID 1963318; 1,300 compounds, 7.8% hits; shares compounds with FLuc inh-1; Potency, µM (top dose mostly 32.7 µM), actives largely listed as activators; further: nearly all actives have a fitted effect of over 55% in size
FLuc SDR ATP: binders stabilizing firefly luciferase, plus ATP | shares compounds with FLuc inh-1 | purified FLuc-C-HiBiT + ATP, HiBiT complementation luminescence | Potency, µM (doses to about 32.7 µM), most hits filed as activators | 1,300 compounds, 8.7% hits;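 further: signal reports ligand binding via conformational change of the enzyme rather than luciferase catalysis; nearly all actives have a fitted effect of over 55% in size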
FLuc inh-2: blocks firefly luciferase enzymatic activity. shares compounds with FLuc inh-1. purified FLuc-C-HiBiT enzyme, luciferin luminescence. Potency, µM (series often up to 32.7 µM), usual class: inhibitors. 1,300 compounds, 42% hits. AID 1963320; further: nearly all actives have a fitted effect of over 70% in size
A number is an active result; 0 = inactive; ? = inconclusive; - = no result shown. Unless noted, the call rests on the fitted dose curve; in most records, active means well fitted curve in the direction sought with a large enough effect; inconclusive means small, poorly fitted or top-dose-only effect, or another doubt; inactive means no such curve, though single readings can be large; an effect the other way counts as inactive or inconclusive.

SMILES | FLuc inh-1 | HEK cytotox | NPR1 antag | NIH3T3 tox | FLuc SDR no ATP | FLuc SDR ATP | FLuc inh-2
CC(=O)N1CCNc2cc(-c3ccccc3F)ncc2C1 | - | - | - | - | 0 | 0 | ?
Cc1ccccc1N(C)C1CN(Cc2cncs2)C1 | 0 | ? | 0 | ? | - | - | -
CCNC(=O)[C@@H]1CCCN1[C@@H](C(=O)NC)c1ccc(OC)cc1 | 0 | 0 | 0 | 0 | - | - | -
CCCCCNC(=O)c1noc(-c2ccccc2F)n1 | ? | ? | 0 | ? | - | - | -
COc1ccc(C(=O)NC2CCCN(c3cc(-c4ccc(F)cc4)[nH]n3)C2)cc1 (centres undefined) | ? | ? | 0 | ? | - | - | -
COc1ccccc1C(=O)N1CCN(c2ccc3nnc(C)n3n2)CC1 | - | 0 | - | 0 | - | - | -
Clc1ccc(-c2nc(-c3ccccn3)no2)cc1Cl | - | - | - | - | ? | ? | 5.56µM
COc1ccc(-c2cc(N3CCCC(NC(=O)c4ccc5c(c4)OCO5)C3)n[nH]2)cc1 (centres undefined) | 11.2µM | ? | 0 | ? | 0 | 0 | ?
Cc1ccc(NC(=O)Nc2ccc(C)n(CC(=O)N3CCC(C)CC3)c2=O)cc1 | 4.5µM | ? | 0 | 0 | ? | ? | 3.9µM
O=C(COc1ccc(Cl)cc1)Nc1ccc(-c2nc3ccccc3s2)c(O)c1 | - | - | - | - | 0 | 0 | 0
CC(=O)NCc1nnc2n1C(C(=O)NCc1ccc(F)cc1)CC2 (centres undefined) | - | 0 | - | 0 | - | - | -
O=C(c1nc(-c2ccc(F)cc2)c2cnccn12)N1CCOCC1 | 0 | 0 | 0 | 0 | - | - | -
CCC(=O)Nc1ccc2nnc(-c3ccc(C(=O)Nc4ccc5c(c4)OCCO5)cc3)n2c1 | 14µM | ? | 0 | 0 | 0 | ? | ?
O=C1NCc2ccccc2CC12CCN(CC1CC=CCC1)CC2 (centres undefined) | - | 0 | - | 0 | - | - | -
CN1CCOc2nc(-c3cccc(OC(F)(F)F)c3)ncc2C1=O | 3.16µM | ? | ? | ? | 0 | ? | ?
CN1CCC(NC(=O)C(C)(C)Oc2nn(Cc3ncccn3)c3ccccc23)CC1 | - | - | - | - | 0 | 0 | 0
COc1ccccc1CNC(=O)c1ccc2c(c1)C(O)CCCCCN2C (centres undefined) | 0 | ? | 0 | ? | - | - | -
CC(C)n1cc2cc(C(=O)NC3CCCCCC3)sc2c1 | 0 | ? | 0 | ? | - | - | -
O=C(c1ccccc1)N1CCCN(CCn2nc3n(c2=O)CCCC3)CC1 | - | 0 | - | 0 | - | - | -
Cc1cccc(NC(=O)N2CCc3c(C(=O)NC(C)(C)C)cccc32)c1 | 7.08µM | ? | 0 | 0 | ? | ? | 8.81µM
Clc1cccc(Nc2cc3c(cn2)CN(Cc2cccnc2)CCN3)c1 | 1.26µM | 31.6µM | ? | ? | ? | ? | 12.8µM
CCC(CC)COC(=O)[C@H](C)N[P@](=O)(OC[C@H]1O[C@@](C#N)(c2ccc3c(N)ncnn23)[C@H](O)[C@@H]1O)Oc1ccccc1 | - | - | - | - | 0 | 0 | 0
CCOC1CCOC2(CCN(C(=O)Nc3ccc(C)c(C)c3)CC2)C1 (centres undefined) | - | 0 | - | 0 | - | - | -
COc1ccc(-c2cc(N3CCCC(NC(=O)c4c[nH]c5ccccc45)C3)n[nH]2)cc1 (centres undefined) | 10µM | ? | 0 | ? | 0 | 0 | ?
COc1ccc(CCC(=O)N2CCC3(CC2)NC(=O)N(c2cccc(F)c2)N3)cc1 | 0 | ? | 0 | ? | - | - | -
SMILES | FLuc inh-1 | HEK cytotox | NPR1 antag | NIH3T3 tox | FLuc SDR no ATP | FLuc SDR ATP | FLuc inh-2
O=C(Cc1ccccc1)NCC1CN(C(=O)Cc2cccc(Oc3ccccc3)c2)CC12CN(c1ccccc1)C2 (centres undefined) | 0 | ? | 0 | ? | - | - | -
CC(C)CN(Cc1ccncc1)C1CN(C(=O)c2ccco2)C1 | - | 0 | - | ? | - | - | -
COc1ccc2nc(-c3ccc(Oc4ccccc4)cc3)sc2c1 | - | - | - | - | 0 | ? | 11µM
O=C1CC2(CCN(C(=O)c3ccccc3)CC2)Oc2ccccc21 | 0 | ? | 0 | ? | - | - | -
C=C(C)CNCC1(O)CCCN(Cc2cccc(F)c2F)C1=O (centres undefined) | 0 | 0 | 0 | 0 | - | - | -
COCCNc1ncc(-c2ccc(SC)cc2)c2c1OCC2 | ? | ? | 0 | ? | - | - | -
CCCCCSc1nnc(-c2ccc(Br)cc2)o1 | - | - | - | - | 0 | 0 | 0
O=C(NC1CCCC1)c1cc(C2CC2)nc2onc(C3CCCNC3)c12 (centres undefined) | - | 0 | - | 0 | - | - | -
CCn1c(C2CCCN(C(=O)NC(C)C)C2)nn(C)c1=O (centres undefined) | 0 | 0 | 0 | 0 | - | - | -
Clc1cccc(-c2nc3ccccc3s2)c1 | - | - | - | - | 0 | 0 | 8.81µM
CC(C)n1c(CNC(=O)CC[C@H]2NC(=O)c3ccccc3NC2=O)nc2ccccc21 | 0 | ? | 0 | ? | - | - | -
CCC(CNC(=O)c1csc2nc(-c3ccccc3Cl)cn12)N(C)C (centres undefined) | 0 | ? | 0 | ? | - | - | -
COc1ccc(-c2cc(N3CCCC(NC(=O)c4cccc5[nH]ccc45)C3)n[nH]2)cc1 (centres undefined) | 14.1µM | 44.7µM | 0 | 35.5µM | 0 | 0 | ?
Cc1ccc2nc(-c3ccc4nc(-c5ccc(NC(=O)c6cccc(Cl)c6)cc5)sc4c3)sc2c1S(=O)(=O)O | - | - | - | - | 0 | 0 | ?
CN1CCN(c2ccc(-c3cc4c(ccn4C)c(C(=O)NCCc4ccccn4)n3)cc2)CC1 | 0.79µM | 35µM | 0 | 20µM | ? | ? | 2.8µM
Cc1ccc(C(=O)N2CCCC(n3cc(-c4nc(C5CC5)no4)nn3)C2)s1 (centres undefined) | 0 | ? | 0 | 0 | - | - | -
CCN1c2cc(C(=O)Nc3ccc4c(c3)OCCO4)ccc2C(=O)N2CCCC21 (centres undefined) | 5µM | ? | 0 | ? | 0 | 0 | ?
Cc1cccc(C(=O)N2CCCCCC2c2nnc(-c3ccccc3)o2)c1 (centres undefined) | 0 | ? | 0 | ? | - | - | -
Cc1cc(C)c(CNC(=O)c2cc(-c3ccccc3)cc3c2OCCN3C)c(=O)[nH]1 | 0 | ? | 0 | ? | - | - | -
COCCN(C)C(=O)c1cn2cc(-c3cccc(Cl)c3)n(CC3CC3)c(=O)c2n1 | 0 | 0 | 0 | ? | - | - | -
CN1[C@@H](c2ccc(Cl)cc2)[C@@H](C(=O)NCCc2cnc[nH]2)C[C@@]1(C)C(=O)O | 0 | 0 | 0 | 0 | - | - | -
CSc1ccc(C(=O)Nc2ccc(-c3nc4ccccc4s3)c(O)c2)cc1 | - | - | - | - | 0 | 0 | 0
CC(C)(CC(=O)O)CC(=O)N1Cc2[nH]cnc2C[C@H]1c1nc(-c2ccc3ccccc3c2)no1 | 0 | 0 | 0 | 0 | - | - | -
Cc1nn2c(c1-c1ccccc1-c1ccccc1)N(C(=O)C1CCOCC1)CCC2 | 0 | 0 | 0 | ? | - | - | -
O=C(c1ccc(C(F)(F)F)cc1)N1CCC2(CC1)C(=NC1CCCCC1)NC(=O)N2c1cc(F)cc(F)c1 | - | 0 | - | ? | - | - | -
O=C1Nc2ccccc2C(=O)N2CC[C@H](NS(=O)(=O)c3cccs3)[C@@H]12 | 0 | 0 | 0 | 0 | - | - | -
Cc1ccc(CN2CC[C@@H]3C(=O)NCCCCCCN(Cc4ccncc4)[C@@H]3C2)o1 | 0 | ? | 0 | ? | - | - | -
O=C(c1cc(F)ccc1F)N1CCC(n2cc(-c3nc(C4CC4)no3)nn2)C1 (centres undefined) | 0 | 0 | 0 | 0 | - | - | -
